# Assay outcomes (PubChem BioAssay)
# Most compounds without a hit are left out; they make up all but 5.3% or so of the library.
# Six1-Eya2 inh: qHTS Assay for Inhibitors of the Six1/Eya2 Interaction. Homeobox protein SIX1 (Homo sapiens) + Protein phosphatase EYA2 (Homo sapiens), …. AlphaScreen GST-Six1/His-Eya2 binding, biochemical; stronger effect = lower value. activity change, % (test concentration not listed). hit rate 0.56% among 360,000; in the data active means activity change below about -65%; inconclusive means mostly about -30% to -63%; further: on the % scale 0 is the no-effect control and ±100 the full control effect
# Target sequence (O00167 whole entry, looked up): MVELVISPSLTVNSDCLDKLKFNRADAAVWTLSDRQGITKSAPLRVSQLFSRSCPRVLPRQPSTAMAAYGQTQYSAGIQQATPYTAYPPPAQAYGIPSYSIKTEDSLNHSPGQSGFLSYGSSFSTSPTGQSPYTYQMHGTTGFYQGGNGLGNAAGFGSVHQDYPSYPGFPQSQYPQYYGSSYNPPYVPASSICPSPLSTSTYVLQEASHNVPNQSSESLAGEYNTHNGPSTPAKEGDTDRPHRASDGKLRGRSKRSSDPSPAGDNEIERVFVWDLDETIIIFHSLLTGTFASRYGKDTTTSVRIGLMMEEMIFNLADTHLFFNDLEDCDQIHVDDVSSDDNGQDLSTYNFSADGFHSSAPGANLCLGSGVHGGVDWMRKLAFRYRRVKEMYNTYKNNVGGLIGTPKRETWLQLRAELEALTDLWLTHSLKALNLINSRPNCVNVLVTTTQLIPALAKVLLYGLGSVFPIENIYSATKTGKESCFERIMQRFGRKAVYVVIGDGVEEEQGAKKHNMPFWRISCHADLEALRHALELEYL
# Target sequence (Q15475 whole entry, looked up): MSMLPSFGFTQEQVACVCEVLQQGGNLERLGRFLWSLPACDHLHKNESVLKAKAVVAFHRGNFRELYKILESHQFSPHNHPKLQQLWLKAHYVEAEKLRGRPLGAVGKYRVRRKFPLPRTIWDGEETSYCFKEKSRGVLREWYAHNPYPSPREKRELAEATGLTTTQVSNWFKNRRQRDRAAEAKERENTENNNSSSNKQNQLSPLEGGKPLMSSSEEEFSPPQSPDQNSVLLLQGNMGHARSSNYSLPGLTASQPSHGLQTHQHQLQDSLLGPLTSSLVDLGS
#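 Compounds are tested against tagged Six1 and Eya2 proteins bridged by glutathione donor and nickel acceptor beads; after a one-hour incubation at 37 °C without light, AlphaScreen emission is recorded.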
# TDP1 inh: qHTS Assay for Inhibitors of Tyrosyl-DNA Phosphodiesterase (TDP1). hit rate 0.28% among 350,000. Potency, µM (series often up to 130 µM), without a hit: at the top dose activity change, negative = inhibition, actives largely listed as inhibitors. Tyrosyl-DNA phosphodiesterase 1 (Homo sapiens), Q9NUW8. AID 485290, 2010. recombinant TDP1, AlphaScreen DNA substrate cleavage; further: potency means the concentration at half of the fitted maximal effect; on the % scale 0 is the no-effect control and ±100 the full control effect; nearly all actives have a fitted effect of over 40% in size
#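 E. coli-derived human Tdp1, 1 nM final. Cpd preinc 15 min RT; substrate 15 nM final, 5 min RT; AS bead mix 10 ug/ml final, 10 min RT. Signal loss = tyrosine-FITC cleavage. No-enzyme wells = max signal.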
# CtBP-E1A inh: qHTS Assay for Inhibitors of the CtBP/E1A Interaction; CtBP / adenovirus E1A interaction (AlphaScreen); AlphaScreen GST-E1A/His-CtBP binding, 1536-well; stronger effect = lower value; activity change, % (concentration not given with the values); hit rate 0.49% among 340,000; in the data active means activity change below about -65%; inconclusive means mostly about -30% to -63%; further: on the % scale 0 is the no-effect control and ±100 the full control effect
#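 Protein mix (5X: 125 nM each GST-E1A, His-CtBP) was incubated with pinned compound 2 h at 37 deg C in dark, in 50 mM Tris pH 8.0 buffer with 300 mM NaCl. Glutathione donor and nickel acceptor beads followed; AlphaScreen signal read after 1 h.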
# HP1b binding inh: HTS for Inhibitors of HP1-beta Chromodomain Interactions with Methylated Histone Tails. Chromobox protein homolog 1 (Homo sapiens), P83916. AID 540317, 2011. hit rate 0.56% among 390,000. AlphaScreen HP1-beta / biotin-H3K9me3 peptide binding. Potency, µM (top dose mostly 114 µM), for inactives: at the highest dose activity change, negative = inhibition, most hits filed as inhibitors; further: potency means the concentration at half of the fitted maximal effect; nearly all actives have a fitted effect of over 70% in size
#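 AlphaScreen: HP1-beta (50 nM) preformed 30 min with biotin-H3(1-18)K9me3 peptide (50 nM) in PBS pH 7.4, 0.01% Tween-20. Compound added for 30 min at RT, then streptavidin donor/nickel chelate acceptor beads (10 ug/mL) for 30 min.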
# BAZ2B inh: qHTS Assay for Inhibitors of BAZ2B; Potency, µM (highest dose often 114 µM), inactives show at the highest dose activity change, negative = inhibition, hits mostly inhibitors; hit rate 4.4% among 360,000; AlphaScreen BAZ2B-H3K14Ac peptide displacement; AID 504333, 2011; further: potency means the concentration at half of the fitted maximal effect; on the % scale 0 is the no-effect control and ±100 the full control effect; nearly all actives have a fitted effect of over 60% in size
#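 Multi-concentration screen (max 110 uM) measuring displacement of acetylated histone H3 peptide from BAZ2B by AlphaScreen, using 50 nM protein, 50 nM peptide and 10 ug/mL streptavidin donor plus Ni-chelate acceptor beads.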
# JMJD2A Tudor: qHTS Assay for Inhibitors of JMJD2A-Tudor Domain. Lysine-specific demethylase 4A (Homo sapiens), O75164. AlphaScreen JMJD2A-Tudor / H3K4me3 peptide binding. Potency, µM (titrated, usually from 114 µM), without a hit: at the top dose activity change, negative = inhibition, hits mostly inhibitors. hit rate 4.4% among 390,000. AID 504339, 2011; further: potency means the concentration at half of the fitted maximal effect; on the % scale 0 is the no-effect control and ±100 the full control effect; nearly all actives have a fitted effect of over 50% in size
# Active calls of the source: *; ? = inconclusive; / = not tested or not shown; [ ] = remark or other dose. Unless noted, the call rests on the fitted dose curve; in most records, active means well fitted inhibition curve with a large enough effect; inconclusive means small, poorly fitted or top-dose-only effect; inactive means no such curve, though single readings can be large or run the other way.
SMILES,Six1-Eya2 inh,TDP1 inh,CtBP-E1A inh,HP1b binding inh,BAZ2B inh,JMJD2A Tudor
CC1CC(=O)N(CC(=O)Nc2ccc(OC(F)(F)F)cc2)c2ccccc2S1 (stereo not drawn),/,5.9%,/,36.4%,3.7%,2.2%
Cc1ccc(OC(=O)COc2ccccc2)c(-n2nc3ccccc3n2)c1,21.9,/,11.1,114.3%,56.2µM*,54.9%
CCC1Oc2ccc(C)cc2N(CC(=O)NCc2ccc(F)cc2)C1=O (stereo not drawn),/,2.6%,/,24.2%,-0.1%,-8.3%
Cc1cc(C)c2nc(NNC(=O)c3cc(=O)c4ccccc4o3)sc2c1,-17.4,/,-12.8,?,31.6µM*,56.2µM*
COc1ccc(N2C(=O)CN=C2Nc2nc(C)cc(C)n2)cc1,1.0,2.1%,-2.2,6.9%,5.2%,44.7µM*
O=C(OCc1ccccc1)N1CCC2CC1c1cc(N3CCNCC3)ccc12 (stereo not drawn),-21.0,/,-24.5,/,/,/
CC[C@H](C)[C@H](NC(=O)[C@H](CCC(=O)O)NC(=O)[C@@H](N)CO)C(=O)N[C@@H](CCC(N)=O)C(=O)N[C@@H](CC(C)C)C(=O)N[C@@H](CCSC)C(=O)N[C@@H](Cc1cnc[nH]1)C(=O)N[C@@H](CC(N)=O)C(=O)N[C@@H](CC(C)C)C(=O)NCC(=O)N[C@@H](CCCCN)C(=O)N[C@@H](Cc1cnc[nH]1)C(=O)N[C@@H](CC(C)C)C(=O)N[C@@H](C)C(=O)N[C@@H](CO)C(=O)N[C@H](C(=O)N[C@@H](CCC(=O)O)C(=O)N[C@@H](CCCNC(=N)N)C(=O)N[C@@H](CCSC)C(=O)N[C@@H](CCC(N)=O)C(=O)N[C@@H](Cc1c[nH]c2ccccc12)C(=O)N[C@@H](CC(C)C)C(=O)N[C@@H](CCCNC(=N)N)C(=O)N[C@@H](CCCCN)C(=O)N[C@@H](CCCCN)C(=O)N[C@@H](CC(C)C)C(=O)N[C@@H](CCC(N)=O)C(=O)N[C@@H](CC(=O)O)C(=O)N[C@H](C(=O)N[C@@H](Cc1cnc[nH]1)C(=O)N[C@@H](CC(N)=O)C(=O)N[C@@H](Cc1ccccc1)C(=O)O)C(C)C)C(C)C,/,10.8%,/,/,/,/
Cn1c(SCC(=O)c2ccc3c(c2)Cc2ccccc2-3)nnc1-c1cccc(N)c1,-5.9,-2.3%,-3.7,11.1%,-10.6%,-21.8%
NNc1nc(Nc2ccc([N+](=O)[O-])cc2)nc(N2CCCCCC2)n1,0.5,-20.9%,/,108.8%,28.2µM*,56.2µM*
CCCCC[C@H](O)/C=C/C=C\CCCCCCCCCC(=O)O,/,6.9%,/,/,/,/
COc1ccc(/C=N/NC(=O)c2ccoc2C)cc1CN1CCN(c2ccc(F)cc2)CC1,-18.0,/,/,?,79.4µM*,?
Cc1cc(C)n(CC(O)Cn2c3ccccc3c3ccccc32)c(=O)n1 (stereo not drawn),-3.7,8.6%,5.9,3.7%,3.1%,-20.8%
O=C(c1ccccc1)c1ccc(OCCCN2CCCCC2)cc1,0.5,-6.6%,0.2,-35.3%,31.6µM*,7.94µM*
CCOc1ccccc1NC(=O)Cn1c(=O)n(CCCCC(=O)NCCCOC)c(=O)c2ccccc21,/,-0.9%,/,80.4%,79.4µM*,9.2%
Cc1ccc(Cl)c(OCCN2CCc3ccccc3C2)c1,10.0,5.2%,/,42.6%,5.2%,0.7%
Nc1cc(S(=O)(=O)O)ccc1O,/,3.7%,/,/,/,/
[C-]#[N+]c1cc(-c2ccncc2)c(C)[nH]c1=O,/,11.0%,/,/,/,/
Cn1cc([N+](=O)[O-])c(C(=O)Nc2ccc(-c3nc4ccccc4[nH]3)cc2)n1,-3.6,-10.3%,-9.0,12.1%,?,56.2µM*
Cc1nc2cc(N=NC3=C(O)CCCC3=O)ccc2s1,-9.5,-12.7%,-7.3,-17.1%,56.2µM*,?
COc1ccc(C(=O)Nc2nnc(SCc3cc(=O)c4cccc(F)c4[nH]3)s2)cc1,/,2.7%,/,19.2%[57 µM],9.8%,-17.2%
O=[N+]([O-])c1ccccc1-c1ccc(C(=S)N2CCCC2)o1,-13.1,5.9%,0.0,?,39.8µM*,56.2µM*
COc1ccc(CNC(=O)c2cc(=O)[nH]c3ccc(S(=O)(=O)N4CCCC4)cc23)c(OC)c1,/,5.2%,/,30.1%,0.1%,-2.8%
COc1ccccc1N1CCN(Cc2cc(=O)oc3cc(C)ccc23)CC1,10.5,/,1.7,/,/,/
COCCn1c(C)cc(O)c(C(c2ccc(Cl)cc2)N2CCN(c3ccccc3)CC2)c1=O (stereo not drawn),/,-2.7%,/,29.1%[57 µM],3.8%,-7.8%
COc1ccc(N2CCN(C(CNC(=O)c3c(F)cccc3F)c3ccc4c(c3)OCO4)CC2)cc1 (stereo not drawn),/,7.7%,/,-11.4%[57 µM],?,50.1µM*
SMILES,Six1-Eya2 inh,TDP1 inh,CtBP-E1A inh,HP1b binding inh,BAZ2B inh,JMJD2A Tudor
COc1cccc(C(=O)Nc2ccccc2C(=O)OCc2cc(=O)n3c4c(sc3n2)CCCC4)c1,/,-1.2%,/,-2.5%,-13.9%,-15.2%
CCCn1c2ccccc2c2cnn(CC(=O)NCc3cc(OC)ccc3OC)c(=O)c21,/,-2.5%,/,12.9%,-1.0%,-17.5%
C=CCNc1oc(-c2ccc(Cl)cc2)nc1C#N,/,-3.1%,/,47.6%,/,?
COc1ccc([C@@H]2CC(=O)c3c(O)cc(O[C@@H]4O[C@H](CO[C@@H]5O[C@@H](C)[C@H](O)[C@@H](O)[C@H]5O)[C@@H](O)[C@H](O)[C@H]4O)cc3O2)cc1O,-8.5,/,4.7,-14.1%,50.1µM*,?
O=S(=O)(c1ccc(Cl)cc1)N1CCC(N2CCCCCC2)CC1,-0.7,2.4%,-1.7,?,79.4µM*,2.51µM*
C=CCN(c1ccccc1)S(=O)(=O)c1cccc(C(=O)NNC(=O)c2ccccc2O)c1,-11.7,/,-1.4,3.8%,-10.0%,89.1µM*
CN(C(=O)c1ccc(N2CCOCC2)c([N+](=O)[O-])c1)C1CCCCC1,-13.2,/,5.4,23.9%,-7.8%,-9.0%
CCOC(=O)CC1C(=O)NCCN1C(=S)NC(=O)c1ccccc1OC (stereo not drawn),9.3,0.8%,-2.4,-11.8%,-0.9%,28.2µM*
O=C(C1CCN(S(=O)(=O)c2ccccc2)CC1)N1CCN(Cc2ccc3c(c2)OCO3)CC1,-0.7,0.7%,1.1,-1.9%,-1.1%,-18.2%
Cn1c(CCc2ccccc2)n[nH]c1=S,18.4,/,-2.3,42.3%,3.6%,28.2µM*
COc1ccc(C(=O)NCc2ccc3c(c2)CCN3C(C)=O)c(OC)c1,/,-2.5%,/,20.4%,-4.6%,-9.0%
c1ccc2c(-c3[nH]ncc3CNCCCn3ncc4ccccc43)cccc2c1,-7.1,3.0%,-9.9,-16.6%,?,20µM*
COC(=O)c1ccc(NC2c3ncccc3C(=O)N2Cc2cccs2)cc1 (stereo not drawn),5.0,2.6%,-13.4,24.1%,-2.9%,-7.7%
Clc1ncc(C#Cc2ccccc2)c2ncncc12,/,-0.3%,/,6.3%,/,-28.6%
COC(=O)c1c(NC(=O)COC(=O)[C@@H](NS(=O)(=O)c2cccc(Cl)c2)C(C)C)sc2c1CCC2,-8.4,8.1%,-0.9,30.8%,-10.1%,-15.9%
Cc1ccc(OCCn2ccnc2)c(C)c1,0.0,6.5%,6.2,32.9%,-37.4%,-24.6%
Oc1c(CN2CCN(c3ccccn3)CC2)cc(Cl)c2cccnc12,-90.2*,10.5%,-96.8*,-15.4%,14.1µM*,31.6µM*
COc1cccc(N2CCN(Cc3ccco3)CC2)c1,-5.4,/,0.0,?,?,8.91µM*
